# From article PMC7862700, “An all-to-all approach to the identification of sequence-specific readers for epigenetic DNA modifications on cytosine”
# Tests used:
# Assay in all cases: DAPPL (digital affinity profiling via proximity ligation, sequencing); 10 mM Tris-HCl pH 7.5, 50 mM NaCl, 1 mM DTT, 4% glycerol, room temperature, 30 min; GST-TFs on glutathione beads, 16-mer random dsDNA library, 0.1% formaldehyde crosslink after washing; high values mean tight binding
# [1] = target: T1, FLI1 (Homo sapiens, UniProt Q01543 1-452); settings: protein: recombinant; tags: N-terminal GST; dsDNA, one strand shown
# T1 sequence: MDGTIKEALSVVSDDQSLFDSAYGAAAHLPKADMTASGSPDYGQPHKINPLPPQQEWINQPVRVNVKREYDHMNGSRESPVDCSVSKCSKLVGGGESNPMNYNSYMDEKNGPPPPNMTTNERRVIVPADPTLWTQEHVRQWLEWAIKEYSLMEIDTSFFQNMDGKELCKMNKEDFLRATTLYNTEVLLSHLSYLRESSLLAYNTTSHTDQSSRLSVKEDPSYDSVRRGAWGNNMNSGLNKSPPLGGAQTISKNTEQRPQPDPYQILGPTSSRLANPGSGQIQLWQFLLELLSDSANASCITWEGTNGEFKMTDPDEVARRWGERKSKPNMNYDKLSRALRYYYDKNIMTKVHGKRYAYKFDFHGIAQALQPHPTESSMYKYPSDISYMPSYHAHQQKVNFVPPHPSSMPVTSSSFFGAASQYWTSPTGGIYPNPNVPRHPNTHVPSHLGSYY
# Method in brief: (§1)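 GST fusions of human transcription factors were expressed in yeast and captured with glutathione beads. Once given DNA barcodes and pooled alongside a tag-only sample, they were incubated for 30 min at room temperature with 200 nmole of a random double-stranded 16-mer DNA library in Tris/NaCl/DTT/glycerol buffer, then washed, crosslinked (0.1% formaldehyde), proximity-ligated, PCR-amplified and sequenced on an Illumina NextSeq500. The binding signal of each hexamer is its read frequency for a factor divided by its frequency for the tag-only sample.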
# [2] = target: T2, ELK1 (Homo sapiens, UniProt P19419 1-428); settings: protein: recombinant; tags: N-terminal GST; dsDNA, one strand shown
# T2 sequence: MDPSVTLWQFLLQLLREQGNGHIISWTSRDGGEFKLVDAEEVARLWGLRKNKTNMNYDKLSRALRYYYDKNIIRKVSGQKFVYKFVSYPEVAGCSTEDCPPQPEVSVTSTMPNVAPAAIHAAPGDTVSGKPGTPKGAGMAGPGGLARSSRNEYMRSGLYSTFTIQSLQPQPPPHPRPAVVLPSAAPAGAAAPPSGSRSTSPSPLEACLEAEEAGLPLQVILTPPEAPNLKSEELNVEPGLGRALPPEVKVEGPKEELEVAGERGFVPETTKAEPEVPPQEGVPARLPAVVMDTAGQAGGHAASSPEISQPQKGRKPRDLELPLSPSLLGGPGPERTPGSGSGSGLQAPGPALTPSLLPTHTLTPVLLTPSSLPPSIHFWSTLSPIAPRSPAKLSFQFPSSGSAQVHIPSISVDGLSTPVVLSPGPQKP
# Method in brief: as §1
# [3] = target: T3, GABPA (Homo sapiens, UniProt Q06546 1-454); settings: protein: recombinant; tags: N-terminal GST; dsDNA, one strand shown
# T3 sequence: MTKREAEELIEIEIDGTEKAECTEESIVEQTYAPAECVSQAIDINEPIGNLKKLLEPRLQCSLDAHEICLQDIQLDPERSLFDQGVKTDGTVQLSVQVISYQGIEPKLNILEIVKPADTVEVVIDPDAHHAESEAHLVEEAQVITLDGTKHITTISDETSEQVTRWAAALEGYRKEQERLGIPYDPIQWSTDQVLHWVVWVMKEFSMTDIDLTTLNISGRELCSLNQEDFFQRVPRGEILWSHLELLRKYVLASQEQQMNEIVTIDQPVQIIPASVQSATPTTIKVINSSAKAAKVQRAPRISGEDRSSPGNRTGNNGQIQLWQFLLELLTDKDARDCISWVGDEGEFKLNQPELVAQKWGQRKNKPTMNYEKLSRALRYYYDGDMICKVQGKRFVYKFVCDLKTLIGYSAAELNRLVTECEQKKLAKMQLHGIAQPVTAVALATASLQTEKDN
# Method in brief: as §1
# [4] = target: T4, ERG (Homo sapiens, UniProt P11308 1-479); settings: protein: recombinant; tags: N-terminal GST; dsDNA, one strand shown
# T4 sequence: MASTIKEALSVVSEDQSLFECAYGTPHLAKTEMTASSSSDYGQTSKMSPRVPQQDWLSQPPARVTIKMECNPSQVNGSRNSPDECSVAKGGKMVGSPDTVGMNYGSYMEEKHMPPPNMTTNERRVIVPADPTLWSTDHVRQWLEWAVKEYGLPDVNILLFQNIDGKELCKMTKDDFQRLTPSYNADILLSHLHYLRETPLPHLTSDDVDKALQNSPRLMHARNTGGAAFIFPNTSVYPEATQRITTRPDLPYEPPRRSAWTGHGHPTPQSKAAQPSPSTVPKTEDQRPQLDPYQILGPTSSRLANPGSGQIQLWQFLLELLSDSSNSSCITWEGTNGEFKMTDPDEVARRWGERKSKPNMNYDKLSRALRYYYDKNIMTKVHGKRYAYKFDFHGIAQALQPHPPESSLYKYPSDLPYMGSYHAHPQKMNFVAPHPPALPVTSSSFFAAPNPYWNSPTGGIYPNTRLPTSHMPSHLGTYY
# Method in brief: as §1
# [5] = target: ELF1 (Homo sapiens, UniProt P32519 1-619); settings: protein: recombinant; tags: N-terminal GST; dsDNA, one strand shown
# Method in brief: as §1
# [6] = target: T5, EHF (Homo sapiens, UniProt Q9NZC4 1-300); settings: protein: recombinant; tags: N-terminal GST; dsDNA, one strand shown
# T5 sequence: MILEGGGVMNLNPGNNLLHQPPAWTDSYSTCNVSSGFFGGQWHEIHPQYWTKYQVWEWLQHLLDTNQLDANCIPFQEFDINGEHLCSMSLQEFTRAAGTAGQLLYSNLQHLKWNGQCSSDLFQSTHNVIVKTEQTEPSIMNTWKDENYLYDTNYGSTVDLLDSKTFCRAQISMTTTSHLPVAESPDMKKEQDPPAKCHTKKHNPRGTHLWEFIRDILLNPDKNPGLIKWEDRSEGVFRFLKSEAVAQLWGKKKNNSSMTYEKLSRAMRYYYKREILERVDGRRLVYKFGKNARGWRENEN
# Method in brief: as §1
# [7] = target: SPI1 (Homo sapiens, UniProt P17947 1-270); settings: protein: recombinant; tags: N-terminal GST; dsDNA, one strand shown
# Method in brief: as §1
# [8] = target: SPIB (Homo sapiens, UniProt Q01892 1-262); settings: protein: recombinant; tags: N-terminal GST; dsDNA, one strand shown
# Method in brief: as §1
# [9] = target: T6, ELK3 (Homo sapiens, UniProt P41970 1-407); settings: protein: recombinant; tags: N-terminal GST; dsDNA, one strand shown
# T6 sequence: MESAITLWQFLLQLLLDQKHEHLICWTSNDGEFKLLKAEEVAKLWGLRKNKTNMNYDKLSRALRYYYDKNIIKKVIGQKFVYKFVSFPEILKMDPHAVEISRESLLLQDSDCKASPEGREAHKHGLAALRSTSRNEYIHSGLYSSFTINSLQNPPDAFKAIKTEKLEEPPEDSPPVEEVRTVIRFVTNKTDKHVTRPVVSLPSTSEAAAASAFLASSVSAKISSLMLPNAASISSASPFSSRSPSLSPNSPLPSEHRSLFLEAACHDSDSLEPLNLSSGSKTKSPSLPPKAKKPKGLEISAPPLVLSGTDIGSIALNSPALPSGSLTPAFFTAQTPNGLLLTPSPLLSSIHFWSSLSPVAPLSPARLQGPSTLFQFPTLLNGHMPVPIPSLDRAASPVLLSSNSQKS
# Method in brief: as §1
# [10] = target: T7, FEV (Homo sapiens, UniProt Q99581 1-238); settings: protein: recombinant; tags: N-terminal GST; dsDNA, one strand shown
# T7 sequence: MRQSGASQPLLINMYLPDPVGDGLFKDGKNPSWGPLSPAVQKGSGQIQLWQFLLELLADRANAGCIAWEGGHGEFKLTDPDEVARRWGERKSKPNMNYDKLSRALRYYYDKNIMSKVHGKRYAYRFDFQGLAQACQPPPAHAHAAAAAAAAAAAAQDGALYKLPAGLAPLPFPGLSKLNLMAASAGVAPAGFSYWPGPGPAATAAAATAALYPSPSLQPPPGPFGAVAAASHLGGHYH
# Method in brief: as §1
# [11] = target: ETV5 (Homo sapiens, UniProt P41161 1-510); settings: protein: recombinant; tags: N-terminal GST; dsDNA, one strand shown
# Method in brief: as §1
# [12] = target: HSF1 (Homo sapiens, UniProt Q00613 1-529); settings: protein: recombinant; tags: N-terminal GST; chain copies: 3; dsDNA, one strand shown
# Method in brief: as §1
# [13] = target: T8, SPIC (Homo sapiens, UniProt Q8N5J4 1-248); settings: protein: recombinant; tags: N-terminal GST; dsDNA, one strand shown
# T8 sequence: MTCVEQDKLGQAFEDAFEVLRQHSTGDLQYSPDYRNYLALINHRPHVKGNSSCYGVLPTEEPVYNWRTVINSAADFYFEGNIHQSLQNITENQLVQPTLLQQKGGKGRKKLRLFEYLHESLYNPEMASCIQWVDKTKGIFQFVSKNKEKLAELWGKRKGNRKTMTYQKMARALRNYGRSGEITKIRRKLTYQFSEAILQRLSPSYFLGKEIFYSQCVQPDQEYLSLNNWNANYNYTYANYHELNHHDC
# Method in brief: as §1
# [14] = target: ELF4 (Homo sapiens, UniProt Q99607 1-663); settings: protein: recombinant; tags: N-terminal GST; dsDNA, one strand shown
# Method in brief: as §1
# [15] = target: T9, ELK4 (Homo sapiens, UniProt P28324-2 1-405); settings: protein: recombinant; tags: N-terminal GST; dsDNA, one strand shown
# T9 sequence: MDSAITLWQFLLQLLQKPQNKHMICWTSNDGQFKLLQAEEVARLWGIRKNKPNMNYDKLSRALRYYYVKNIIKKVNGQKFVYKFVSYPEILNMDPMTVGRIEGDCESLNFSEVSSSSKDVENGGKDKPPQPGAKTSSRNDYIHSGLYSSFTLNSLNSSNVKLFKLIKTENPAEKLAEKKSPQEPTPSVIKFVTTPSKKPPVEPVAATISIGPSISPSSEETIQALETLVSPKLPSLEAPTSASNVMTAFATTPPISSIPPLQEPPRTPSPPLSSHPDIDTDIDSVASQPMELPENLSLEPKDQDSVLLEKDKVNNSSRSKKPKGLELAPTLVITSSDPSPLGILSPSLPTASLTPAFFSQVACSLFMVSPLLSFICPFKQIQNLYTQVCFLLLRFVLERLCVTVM
# Method in brief: as §1
# [16] = target: T10, ETV2 (Homo sapiens, UniProt O00321 1-342); settings: protein: recombinant; tags: N-terminal GST; dsDNA, one strand shown
# T10 sequence: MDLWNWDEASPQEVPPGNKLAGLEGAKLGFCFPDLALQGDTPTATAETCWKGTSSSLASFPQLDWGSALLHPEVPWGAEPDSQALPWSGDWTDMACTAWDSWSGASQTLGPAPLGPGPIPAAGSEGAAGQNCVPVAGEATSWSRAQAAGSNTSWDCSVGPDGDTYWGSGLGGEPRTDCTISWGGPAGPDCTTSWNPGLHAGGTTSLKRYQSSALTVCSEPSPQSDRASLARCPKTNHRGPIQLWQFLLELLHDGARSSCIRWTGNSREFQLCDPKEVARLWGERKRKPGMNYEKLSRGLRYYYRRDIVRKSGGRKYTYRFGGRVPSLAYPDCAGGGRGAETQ
# Method in brief: as §1
# [17] = target: T11, ELF3 (Homo sapiens, UniProt P78545 1-371); settings: protein: recombinant; tags: N-terminal GST; dsDNA, one strand shown
# T11 sequence: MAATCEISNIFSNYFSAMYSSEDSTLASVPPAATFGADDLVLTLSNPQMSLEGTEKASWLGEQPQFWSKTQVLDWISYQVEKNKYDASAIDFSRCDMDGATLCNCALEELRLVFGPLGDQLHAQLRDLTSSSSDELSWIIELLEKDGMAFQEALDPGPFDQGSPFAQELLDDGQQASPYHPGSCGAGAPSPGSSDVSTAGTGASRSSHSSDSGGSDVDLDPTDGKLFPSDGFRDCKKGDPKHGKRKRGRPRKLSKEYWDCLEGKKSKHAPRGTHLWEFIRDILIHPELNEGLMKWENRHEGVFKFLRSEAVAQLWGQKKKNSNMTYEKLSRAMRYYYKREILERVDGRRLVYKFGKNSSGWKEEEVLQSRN
# Method in brief: as §1
# [18] = target: CRX (Homo sapiens, UniProt O43186 1-299); settings: protein: recombinant; tags: N-terminal GST; dsDNA, one strand shown
# Method in brief: as §1
# [19] = target: ETV1 (Homo sapiens, UniProt P50549 1-477); settings: protein: recombinant; tags: N-terminal GST; dsDNA, one strand shown
# Method in brief: as §1
# ETV1, sequence (P50549 whole entry): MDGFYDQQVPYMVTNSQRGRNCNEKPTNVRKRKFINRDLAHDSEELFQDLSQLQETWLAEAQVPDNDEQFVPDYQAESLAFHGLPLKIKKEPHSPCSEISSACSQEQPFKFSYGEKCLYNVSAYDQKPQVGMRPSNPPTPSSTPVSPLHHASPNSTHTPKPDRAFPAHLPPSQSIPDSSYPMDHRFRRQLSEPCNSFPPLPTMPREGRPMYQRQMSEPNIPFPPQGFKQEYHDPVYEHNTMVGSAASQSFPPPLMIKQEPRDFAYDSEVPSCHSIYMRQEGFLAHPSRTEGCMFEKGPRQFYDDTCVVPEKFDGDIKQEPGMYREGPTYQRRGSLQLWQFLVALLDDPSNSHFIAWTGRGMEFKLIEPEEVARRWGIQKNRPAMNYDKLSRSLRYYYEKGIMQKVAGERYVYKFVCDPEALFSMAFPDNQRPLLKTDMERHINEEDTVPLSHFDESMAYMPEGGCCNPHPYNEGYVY
# ETV5, sequence (P41161 whole entry): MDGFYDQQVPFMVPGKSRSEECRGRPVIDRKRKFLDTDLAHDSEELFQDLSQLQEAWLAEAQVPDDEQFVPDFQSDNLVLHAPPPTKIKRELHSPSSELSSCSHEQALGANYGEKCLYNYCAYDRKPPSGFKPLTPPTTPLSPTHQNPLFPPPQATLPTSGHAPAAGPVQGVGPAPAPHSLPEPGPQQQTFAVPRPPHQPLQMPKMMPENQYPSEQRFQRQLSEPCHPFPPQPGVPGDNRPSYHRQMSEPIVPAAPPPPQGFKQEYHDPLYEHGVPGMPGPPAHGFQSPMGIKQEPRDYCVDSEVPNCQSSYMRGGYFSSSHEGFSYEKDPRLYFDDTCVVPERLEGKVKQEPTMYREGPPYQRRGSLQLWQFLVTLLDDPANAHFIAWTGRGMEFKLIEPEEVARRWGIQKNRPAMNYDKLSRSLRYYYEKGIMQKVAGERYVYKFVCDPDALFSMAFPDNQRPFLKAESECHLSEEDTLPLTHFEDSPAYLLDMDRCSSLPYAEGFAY
# SPIB, sequence (Q01892 whole entry): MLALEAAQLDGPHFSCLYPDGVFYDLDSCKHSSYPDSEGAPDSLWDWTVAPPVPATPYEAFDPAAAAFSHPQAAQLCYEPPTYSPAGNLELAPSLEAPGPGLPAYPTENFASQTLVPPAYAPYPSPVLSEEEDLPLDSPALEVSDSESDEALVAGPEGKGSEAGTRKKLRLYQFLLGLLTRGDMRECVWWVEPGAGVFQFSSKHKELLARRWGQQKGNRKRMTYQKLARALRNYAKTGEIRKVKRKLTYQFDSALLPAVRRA
# ELF4, sequence (Q99607 whole entry): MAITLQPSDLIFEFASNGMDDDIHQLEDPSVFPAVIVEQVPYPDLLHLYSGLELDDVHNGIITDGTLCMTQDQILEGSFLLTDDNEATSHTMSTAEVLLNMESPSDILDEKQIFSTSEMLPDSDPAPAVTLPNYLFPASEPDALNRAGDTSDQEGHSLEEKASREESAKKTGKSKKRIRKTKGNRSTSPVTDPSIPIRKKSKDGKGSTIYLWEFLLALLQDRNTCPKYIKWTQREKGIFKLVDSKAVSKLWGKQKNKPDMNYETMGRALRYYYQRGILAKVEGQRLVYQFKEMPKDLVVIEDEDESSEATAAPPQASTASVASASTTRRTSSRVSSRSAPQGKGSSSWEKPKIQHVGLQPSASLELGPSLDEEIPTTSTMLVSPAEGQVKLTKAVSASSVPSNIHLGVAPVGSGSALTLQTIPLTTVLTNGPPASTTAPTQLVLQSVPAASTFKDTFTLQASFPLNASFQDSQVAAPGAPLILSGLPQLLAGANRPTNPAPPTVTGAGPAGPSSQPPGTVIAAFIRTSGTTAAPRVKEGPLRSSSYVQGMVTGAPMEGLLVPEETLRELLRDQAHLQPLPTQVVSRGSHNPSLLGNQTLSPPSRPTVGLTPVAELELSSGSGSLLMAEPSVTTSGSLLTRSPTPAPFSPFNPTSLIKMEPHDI
# ELF1, sequence (P32519 whole entry): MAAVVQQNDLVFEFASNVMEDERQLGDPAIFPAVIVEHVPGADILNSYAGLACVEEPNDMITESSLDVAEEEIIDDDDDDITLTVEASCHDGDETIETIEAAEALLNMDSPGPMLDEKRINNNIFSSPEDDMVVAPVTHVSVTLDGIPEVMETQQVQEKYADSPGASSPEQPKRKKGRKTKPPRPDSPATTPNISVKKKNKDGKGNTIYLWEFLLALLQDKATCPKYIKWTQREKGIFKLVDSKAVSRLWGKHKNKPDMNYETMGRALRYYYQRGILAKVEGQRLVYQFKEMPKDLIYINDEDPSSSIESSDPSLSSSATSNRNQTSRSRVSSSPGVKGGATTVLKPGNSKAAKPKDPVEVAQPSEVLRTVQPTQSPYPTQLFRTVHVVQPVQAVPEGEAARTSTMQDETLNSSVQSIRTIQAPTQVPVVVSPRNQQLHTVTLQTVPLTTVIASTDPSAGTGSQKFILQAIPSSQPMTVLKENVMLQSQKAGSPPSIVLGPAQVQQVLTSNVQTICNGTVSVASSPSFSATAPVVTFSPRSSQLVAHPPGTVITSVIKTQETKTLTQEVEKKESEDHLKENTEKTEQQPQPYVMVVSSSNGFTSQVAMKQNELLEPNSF
# CRX, sequence (O43186 whole entry): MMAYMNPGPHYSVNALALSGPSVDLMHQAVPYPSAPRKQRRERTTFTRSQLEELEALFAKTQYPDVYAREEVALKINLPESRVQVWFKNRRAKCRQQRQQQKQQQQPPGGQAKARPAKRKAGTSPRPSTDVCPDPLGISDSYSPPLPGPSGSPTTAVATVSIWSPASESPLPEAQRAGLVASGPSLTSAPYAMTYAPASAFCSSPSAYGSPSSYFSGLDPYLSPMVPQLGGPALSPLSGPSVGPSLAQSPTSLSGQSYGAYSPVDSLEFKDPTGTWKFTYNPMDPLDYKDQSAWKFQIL
# HSF1, sequence (Q00613 whole entry): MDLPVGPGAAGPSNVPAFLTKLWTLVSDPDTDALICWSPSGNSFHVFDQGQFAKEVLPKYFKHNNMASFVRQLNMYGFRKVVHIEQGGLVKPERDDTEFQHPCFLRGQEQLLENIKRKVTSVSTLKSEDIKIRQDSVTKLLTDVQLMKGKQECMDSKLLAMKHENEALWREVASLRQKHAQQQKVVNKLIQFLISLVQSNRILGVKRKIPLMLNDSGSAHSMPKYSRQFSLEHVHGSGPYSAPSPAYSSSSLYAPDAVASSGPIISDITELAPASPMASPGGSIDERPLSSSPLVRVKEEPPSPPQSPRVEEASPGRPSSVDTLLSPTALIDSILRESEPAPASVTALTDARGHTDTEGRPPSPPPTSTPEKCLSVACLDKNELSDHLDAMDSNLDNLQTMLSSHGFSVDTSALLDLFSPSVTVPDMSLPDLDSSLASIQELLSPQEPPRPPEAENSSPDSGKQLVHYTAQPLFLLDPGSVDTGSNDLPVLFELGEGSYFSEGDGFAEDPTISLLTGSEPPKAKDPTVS
sequence,measurement,setting,value
CCTTCA,binding signal,[1],"1.49 fold enrichment (6-mer frequency, TF over GST control)"
same,binding signal,[2],"1.43 fold enrichment (6-mer frequency, TF over GST control)"
same,binding signal,[3],"1.46 fold enrichment (6-mer frequency, TF over GST control)"
same,binding signal,[4],"1.45 fold enrichment (6-mer frequency, TF over GST control)"
same,binding signal,[5],"1.51 fold enrichment (6-mer frequency, TF over GST control)"
same,binding signal,[6],"1.26 fold enrichment (6-mer frequency, TF over GST control)"
same,binding signal,[7],"1.36 fold enrichment (6-mer frequency, TF over GST control)"
same,binding signal,[8],"1.46 fold enrichment (6-mer frequency, TF over GST control)"
same,binding signal,[9],"1.16 fold enrichment (6-mer frequency, TF over GST control)"
same,binding signal,[10],"1.48 fold enrichment (6-mer frequency, TF over GST control)"
same,binding signal,[11],"1.45 fold enrichment (6-mer frequency, TF over GST control)"
same,binding signal,[12],"1.36 fold enrichment (6-mer frequency, TF over GST control)"
same,binding signal,[13],"1.31 fold enrichment (6-mer frequency, TF over GST control)"
same,binding signal,[14],"1.42 fold enrichment (6-mer frequency, TF over GST control)"
same,binding signal,[15],"1.69 fold enrichment (6-mer frequency, TF over GST control)"
same,binding signal,[16],"1.49 fold enrichment (6-mer frequency, TF over GST control)"
same,binding signal,[17],"1.4 fold enrichment (6-mer frequency, TF over GST control)"
same,binding signal,[18],"1.34 fold enrichment (6-mer frequency, TF over GST control)"
same,binding signal,[19],"1.55 fold enrichment (6-mer frequency, TF over GST control)"
